# High-throughput results deposited in PubChem by National Center for Advancing Translational Sciences (NCATS).
# IL1B secr inh – qHTS for Inhibitors of Inflammasome Signaling: IL-1-beta AlphaLISA Primary Screen. THP-1 LPS/ATP IL-1B secretion, AlphaLISA, 16 h; hits give low values. hit rate 4.7% among 360,000. AID 743279, 2014. activity change, % at 57.5 µM; in the data active means activity change below about -50%; inconclusive means mostly about -30% to -49%
#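 Secreted IL-1B measured by AlphaLISA bead assay after 16 h compound exposure of THP-1 cells; compounds (final up to 57.5 uM) added 1 h before LPS (250 ng/mL) and ATP (1.25 mM) stimulation; lower signal means less secretion.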
# Giardia killer – Small Molecules that selectively kill Giardia lamblia: qHTS; Giardia lamblia trophozoite viability; activity change, % at 7.66 µM, hits read low; hit rate 0.15% among 340,000; AID 540267, 2011; in the data active means activity change below about -80%; inconclusive means between about -30% and that limit;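 further: parasites exposed to compound for two days anaerobically before the ATP read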
#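 Media and compound were dispensed first, then trophozoites at 100 cells/well; plates sat 48 hrs at 37 deg C without oxygen before ATP luminescence reagent was added and read after 15-30 min at room temperature.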
# TDP1 cell noCPT – qHTS for Inhibitors of human tyrosyl-DNA phosphodiesterase 1 (TDP1): qHTS in cells in absence of CPT; DT40 Tdp1-/- hTDP1 cells, no CPT, ATP luminescence, 48 h; Potency, µM (top dose mostly 46.2 µM), without a hit: at the highest dose activity change, negative = growth inhibition, hits mostly inhibitors; hit rate 15% among 420,000; further: potency means the concentration at half of the fitted maximal effect; nearly all actives have a fitted effect of over 55% in size
#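 Compound effects on proliferation are scored in DT40 Tdp1-/-;hTDP1 cells in the absence of CPT. ATP levels (CellTiter-Glo luminescence) are recorded after a ≥48 hr, 37 °C incubation.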
# TDP1 block – qHTS Assay for Inhibitors of Tyrosyl-DNA Phosphodiesterase (TDP1). recombinant TDP1, AlphaScreen DNA substrate cleavage. Potency, µM (highest dose often 130 µM), for the others: at the top dose activity change, negative = inhibition, hits mostly inhibitors. hit rate 0.28% among 350,000. AID 485290, 2010. Tyrosyl-DNA phosphodiesterase 1 (Homo sapiens), Q9NUW8; further: potency means the concentration at half of the fitted maximal effect; nearly all actives have a fitted effect of over 40% in size
# Target sequence (Q9NUW8 whole entry, looked up): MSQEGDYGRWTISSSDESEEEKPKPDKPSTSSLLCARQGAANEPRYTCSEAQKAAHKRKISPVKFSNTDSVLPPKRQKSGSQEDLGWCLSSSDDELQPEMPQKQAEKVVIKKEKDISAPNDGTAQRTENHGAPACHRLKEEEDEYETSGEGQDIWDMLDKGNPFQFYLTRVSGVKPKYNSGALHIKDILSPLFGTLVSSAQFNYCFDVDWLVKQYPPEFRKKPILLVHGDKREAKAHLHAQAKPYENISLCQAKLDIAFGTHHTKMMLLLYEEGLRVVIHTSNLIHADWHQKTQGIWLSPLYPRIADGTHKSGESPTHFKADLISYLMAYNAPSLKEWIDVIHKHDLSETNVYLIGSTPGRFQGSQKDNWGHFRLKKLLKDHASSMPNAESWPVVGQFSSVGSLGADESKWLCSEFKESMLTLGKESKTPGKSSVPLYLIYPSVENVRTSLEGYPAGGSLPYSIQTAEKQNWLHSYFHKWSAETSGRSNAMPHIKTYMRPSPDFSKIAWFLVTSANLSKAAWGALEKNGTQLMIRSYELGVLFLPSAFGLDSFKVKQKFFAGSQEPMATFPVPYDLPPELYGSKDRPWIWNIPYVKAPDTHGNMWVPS
#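 AlphaScreen read-out: signal falls as enzyme removes the 3' tyrosine-FITC from a 5'-biotinylated DNA oligo (15 nM, 5 min, RT). Enzyme was E. coli-made recombinant Tdp1 at 1 nM, exposed to compound for 15 min beforehand; beads 10 ug/ml, 10 min.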
# ELG1 DNA repair – qHTS screen for small molecules that inhibit ELG1-dependent DNA repair in human embryonic kidney (HEK293T) cells expressing luciferase-tagged ELG1; Potency, µM (series often up to 46.1 µM), for the others: top-dose activity change, negative = inhibition, usual class: inhibitors; hit rate 2.3% among 330,000; HEK293T ELG1-luciferase reporter, luminescence, 16 h; DNA damage induced by 5-fluorouridine; further: potency means the concentration at half of the fitted maximal effect; nearly all actives have a fitted effect of over 55% in size
#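 HEK293T cells expressing luciferase-tagged ELG1 (2,000/well) received 5-Fluorouridine plus compound or DMSO for 16 hr at 37 °C. Luciferase was read by ONE-Glo luminescence after 30 min at room temperature.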
# DT40 TDP1 CPT – qHTS for Inhibitors of human tyrosyl-DNA phosphodiesterase 1 (TDP1): qHTS in cells in presence of CPT. hit rate 12% among 420,000. AID 686979, 2013. chicken DT40 Tdp1-/-;hTDP1 cells + 20 nM CPT, ATP luminescence, 48 h. Potency, µM (titrated, usually from 46.2 µM), for the others: top-dose activity change, negative = growth inhibition, most hits filed as inhibitors; further: potency means the concentration at half of the fitted maximal effect; nearly all actives have a fitted effect of over 55% in size
#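 Chicken DT40 Tdp1-/- cells stably complemented with human TDP1 were seeded at 400 cells/well in medium containing 20 nM camptothecin, exposed to pin-transferred compounds, and grown at 37 °C for at least 48 hr. Viability was read as ATP luminescence.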
# Starred values were filed as active, the others as inactive; ? = inconclusive; · = no result shown; [ ] = dose if it differs, or a comment. The list is not random: actives were taken first. Their share in the collection is about 19%. Unless noted, the call rests on the fitted dose curve; in most records, active means well fitted curve in the direction sought with a large enough effect; inconclusive means small, poorly fitted or top-dose-only effect, or another doubt; inactive means no such curve, though single readings can be large; an effect the other way counts as inactive or inconclusive. On the % scale 0 is the no-effect control and ±100 the full control effect.
SMILES,IL1B secr inh,Giardia killer,TDP1 cell noCPT,TDP1 block,ELG1 DNA repair,DT40 TDP1 CPT
CC(=O)N[C@@H](CC(=O)N[C@@H](CCC(=O)O)C(=O)O)C(=O)O,·,·,-7%,·,·,-8%
Cc1cc2ccccn2c1C(=O)c1ccc(NN)c([N+](=O)[O-])c1,?,1,?,9%,-13%,16µM*
COc1ccc(-c2noc([C@@H]3O[C@H](CO)[C@H](O)[C@H](O)[C@H]3O)n2)cc1OC,18,·,15%,·,·,13%
O=[N+]([O-])O[C@@H]1CO[C@H]2[C@@H]1OC[C@@H]2O,·,·,-12%,·,·,12%
CC(C)Cn1c(N)c(C(=O)COC(=O)c2cccn2C)c(=O)n(C)c1=O,-21,-16,16µM*,1%,9.2µM*,15µM*
Cc1nc2ccccc2n1/N=C/c1ccc([N+](=O)[O-])s1,?,?,5.2µM*,-1%,?,3.7µM*
COc1ccc(NC(=O)N2CCOc3ccc(Cl)cc32)cc1,·,·,-23%,4%,·,-3%
On1c2c(c3c4nonc4ccc31)CCCC2,·,·,·,-5%,13µM*,·
Cc1ccc(NC(=O)CSCC(=O)N(C)CC(=O)Nc2ccccc2C(F)(F)F)cc1,19,4,-2%,4%,4%,13%
OC(COCc1ccc(Cl)cc1)CN1CCN(c2ccccn2)CC1 (stereo not given),-7,-8,?,3%,-2%,-17%
CN1CCN(c2ccc(NC(=O)c3ccc(Cl)cc3Cl)cc2)CC1,0,-13,5%,·,?,1%
COc1ccc(CN2CCN(Cc3ccccc3F)CC2)cc1OC,28,-6,?,·,16%,-12%
CC(C)c1ccc(NC(=O)C2CCCN(S(=O)(=O)c3ccc4c(c3)C(C)(C)C(=O)N4C)C2)cc1 (stereo not given),58,-8,?,·,?,?
CCc1c(C)sc2c1CCN(C(=O)Nc1ccc(F)c(Cl)c1)C2c1ccc(F)cc1 (stereo not given),·,·,16µM*,6%,·,?
Cc1ccc(C(=O)NCC(=O)Nc2ccc3c(c2)CCC3)cc1C,79,21,-10%,3%[0.505 µM],?,-4%
CCc1ccc2nc(N(CCN(CC)CC)C(=O)c3ccco3)sc2c1,·,·,?,10%,·,21µM*
COC(=O)CN1C(=O)[C@@H]2[C@H](C1=O)[C@@H]1CC(C(=O)OC)=C[C@@H](C(=O)OC)C3C1=C(C(=O)[C@@]3(C)NC(=O)c1ccccc1)[C@@H]2C (stereo not given in full),·,-19,·,10%,·,·
COc1ccccc1C(=O)NCCC(=O)NCC1CCCO1 (stereo not given),1,-17,10%,0%,5%,6%
O=C(C[C@H]1C/C=C\CC[C@H](Cc2ccc(F)cc2)C(=O)O[C@@H](c2ccccc2)CNC1=O)N[C@H](CO)Cc1ccccc1,-15,1,?,-3%,21µM*,?
Nc1cc(=O)[nH]c(SCC(=O)Nc2ccc(Cl)c(Cl)c2)n1,17,6,-3%,0%,14%,8%
COc1cccc(NC(=O)CSc2nnc3scc(-c4ccc(Cl)cc4)n23)c1,·,·,18µM*,·,·,?
O=C(/C=C/c1ccccc1Cl)NNC(=O)c1ccncc1,-2,37,-1%,1%,7%,7%
COc1ccc(S(=O)(=O)n2nc(C)c(S(=O)(=O)N3CCCCCC3)c2C)cc1C,·,·,7%,-2%,·,8%
COC(=O)N1CCC2(CC1)CN(c1ccccc1)C2,·,·,-19%,·,·,-11%
Cc1ccc2c(c1)c(=O)c(C(=O)c1ccc3c(c1)OCO3)cn2Cc1ccc(Cl)cc1,·,·,16µM*,2%,·,?
SMILES,IL1B secr inh,Giardia killer,TDP1 cell noCPT,TDP1 block,ELG1 DNA repair,DT40 TDP1 CPT
Cc1cccc(N2CCN(C(=O)CNC(=O)C3CCCCC3)CC2)c1C,3,4,?,0%,?,18µM*
OC(c1cccc(Cl)c1)c1ncc(-c2ccc(Oc3ccccc3)cc2)[nH]1 (stereo not given),-52*,·,?,·,·,?
COc1ccc(N2CCN(Cc3nc(-c4ccc(C)cc4)no3)CC2)cc1,·,·,23µM*,·,·,?
CCOC(=O)[C@]12CCCC=C1N(Cc1ccc3c(c1)OCO3)C(=O)[C@H](CC(=O)NCc1cccc(C(F)(F)F)c1)C2,0,·,16µM*,·,·,?
COc1cc(OC)cc(N(C(=O)c2ccco2)C(C(=O)NC2CCCC2)c2ccc(N(C)C)cc2)c1 (stereo not given),-3,8,?,10%,?,?
Cc1cc(C)n(-c2c(F)c(F)c(CO)c(F)c2F)n1,15,6,-7%,-4%,·,-8%
Cc1oc2c(O)c(O)ccc2c(=O)c1-c1cnn(-c2ccccc2)c1,84,-8,18µM*,-7%,?,?
COC(=O)c1ccc(-c2ccco2)n1Cc1nc(-c2ccc(OC)c(OC)c2)oc1C,?,-4,16µM*,11%,?,23µM*
Cc1c(C(=O)Nc2cccc(Cl)c2)c2ccccn2c1CCc1ccncc1,-189*,-10,23µM*,8%,?,?
CC1(C(=O)Nc2ccc3ccccc3c2)CCC(=O)N1CCOc1ccccc1 (stereo not given),-22,·,-25%,·,·,-10%
CCCCC1OC23CCCCC2C(C#N)(C(=N)O3)C1(C#N)C#N (stereo not given),-10,-2,7.3µM*,2%,-7%,7.3µM*
CCc1ccc(CNC(=O)c2cnc(N3CCCCC3)c3ccccc23)cc1,·,·,26µM*,-4%,·,23µM*
CCN(Cc1cccc(S(=O)(=O)O)c1)c1ccc(C(=C2C=CC(=[N+](CC)Cc3cccc(S(=O)(=O)O)c3)C=C2)c2ccccc2S(=O)(=O)[O-])cc1,·,·,13µM*,·,·,2µM*
O=C1C=C(c2n[nH]nc2-c2ccccc2)C[C@@H](c2ccc(F)cc2)C1,-18,·,16µM*,·,·,?
CCN1CCN(Cc2c(O)ccc3c(=O)c(Oc4ccccc4C(C)C)c(C(F)(F)F)oc23)CC1,·,·,-1%,·,·,-6%
COc1ccc(C2c3c(n(C)c4ccccc34)C(=O)N2CC(=O)Nc2cccc(F)c2)cc1 (stereo not given),·,·,?,3%,·,?
Cc1ccc2c(c1)sc1nc(=O)n(-c3cccc(Cl)c3)c(=O)n12,0,-3,?,0%,?,?
CC1(C)OC(C(O)(c2cc(F)c(F)c(F)c2)c2cc(F)c(F)c(F)c2)C(C(O)(c2cc(F)c(F)c(F)c2)c2cc(F)c(F)c(F)c2)O1 (stereo not given),·,·,·,7%[21 µM],·,·
